Experimental data taken from publication PMC12431657, “Discovery and mechanistic insights of dibenzoylmethane as a broad spectrum inhibitor of coronavirus” (PLOS Pathogens, 2025).
Like-named read-outs stand apart in the source and are kept apart here. The campaign covered roughly 3,300 compounds. About 95 (3%) showed an effect of 50% or more. This is one part of a sample in which strong results are shown more often than they occur. Peptide text beside a SMILES is read from it.

System: HCoV-229E
Parameters: species or system Huh-7; HTS, protection from HCoV-229E induced cell death, luminescent cell viability (CellCounting-Lite 2.0), inhibition rate
Conditions: 24 h post infection, 1 h compound pre-incubation, 10 µM, inhibitor

Row | Structure (SMILES) | 229E Inhibition rate [%] | 229E Inhibition rate (229E Inhibition rate, 24 h) [%]
1 | Cc1cccc(CC(=O)O)c1 [m-Tolylacetic acid] | 18.9 | 
2 | O=C1O[C@H]([C@@H](O)CO)C(O)=C1O [L-Ascorbic acid] |  | 17.7
3 | OC[C@H]1O[C@H](OC[C@H]2O[C@H](OC[C@H]3O[C@H](O[C@]4(CO)O[C@H](CO)[C@@H](O)[C@@H]4O)[C@H](O)[C@@H](O)[C@@H]3O)[C@H](O)[C@@H](O)[C@H]2O)[C@H](O)[C@@H](O)[C@H]1O [Stachyose (tetrahydrate)] | 43.8 | 
4 | OC[C@H]1O[C@@](CO)(O[C@H]2O[C@H](CO[C@@H]3O[C@H](CO)[C@@H](O)[C@H](O)[C@H]3O)[C@@H](O)[C@H](O)[C@H]2O)[C@@H](O)[C@@H]1O [Gentianose] | 0 | 
5 | OC[C@H]1O[C@H](OC[C@H]2O[C@H](O[C@]3(CO)O[C@H](CO)[C@@H](O)[C@@H]3O)[C@H](O)[C@@H](O)[C@@H]2O)[C@H](O)[C@@H](O)[C@H]1O [Raffinose] | 52.1 | 
6 | C=C(C)[C@@H]1CC[C@]2(C(=O)O[C@@H]3O[C@H](CO[C@@H]4O[C@H](CO)[C@@H](O[C@@H]5O[C@@H](C)[C@H](O)[C@@H](O)[C@H]5O)[C@H](O)[C@H]4O)[C@@H](O)[C@H](O)[C@H]3O)CC[C@]3(C)[C@H](CC[C@@H]4[C@@]5(C)CC[C@H](O[C@@H]6OC[C@H](O)[C@H](O)[C@H]6O[C@@H]6O[C@@H](C)[C@H](O)[C@@H](O)[C@H]6O)[C@@](C)(CO)[C@@H]5CC[C@]43C)[C@@H]12 [Pulchinenoside C] | 12.2 | 
7 | C=C1C(=O)O[C@@H]2C[C@@]3(C)CCCC(=C)[C@@H]3C[C@H]12 [Isoalantolactone] | 20.6 | 
8 | CC1=C2C(=O)O[C@@H](c3ccoc3)[C@]2(C)CCC1 [Fraxinellone] | 13.5 | 
9 | C[C@@H]1C[C@H]2OC(=O)[C@@]3(C)CCC[C@@](C)([C@@H]23)[C@@]1(O)CCc1ccoc1 [Marrubiin] | 59.8 | 
10 | C[C@@H](O)[C@@H](C)O [2,3-Butanediol] |  | 20.3
11 | O=C(CCCCCCCCc1ccc(O)c(O)c1)c1c(O)cccc1O [Malabaricone C] | 42.8 | 
12 | CC(C)=CCc1c(O)cc(O)c2c(=O)cc(-c3ccc(O)cc3)oc12 [Licoflavone C] | 28.1 | 
13 | CC(C)=CCc1c(O)cc(O)c2c(=O)c(-c3ccc(O)cc3)coc12 [Lupiwighteone] | 63.8 | 
14 | CC(C)=CCc1c(-c2ccc(O)cc2O)oc2c(CC=C(C)C)c(O)cc(O)c2c1=O [Mulberrin] | 20.6 | 
15 | CC(C)=CCc1cc(-c2coc3cc(O)cc(O)c3c2=O)cc(O)c1O [Glycyrrhisoflavone] | 62.7 | 
16 | O=c1c(-c2ccc(O)cc2)coc2cc(O)cc(O)c12 [Genistein] | 17.6 | 
17 | CC(C)=CCc1c(O)ccc(-c2coc3cc(O)cc(O)c3c2=O)c1O [Licoisoflavone A] | 0 | 
18 | COc1cc2c(cc1OC)-c1cc3ccc4c(c3c(=O)n1CC2)OCO4 [8-Oxoepiberberine] | 17.9 | 
19 | O=C(O)C1CCCCN1O (centres unmarked) [N-Hydroxypipecolic acid] | 19 | 
20 | COC(=O)[C@@]1(C)CC[C@]2(C(=O)O)CC[C@]3(C)C(=CC[C@@H]4[C@@]5(C)C[C@H](O)[C@H](O)[C@@](C)(CO)[C@@H]5CC[C@]43C)[C@@H]2C1 [Phytolaccagenin] | 22.3 | 
21 | CC[C@H](C)[C@H](N)C(=O)N[C@@H](C)C(=O)N[C@@H](CCCN=C(N)N)C(=O)N[C@@H](CCCN=C(N)N)C(=O)N[C@@H](Cc1cnc[nH]1)C(=O)N1CCC[C@H]1C(=O)N[C@@H](Cc1ccc(O)cc1)C(=O)N[C@@H](Cc1ccccc1)C(=O)N[C@@H](CC(C)C)C(=O)O [Kinetensin] (H-IARRHPYFL-OH) | 56.1 | 
22 | CSCC[C@H](NC(=O)[C@H](CC(C)C)NC(=O)CNC(=O)[C@H](Cc1ccccc1)NC(=O)[C@H](Cc1ccccc1)NC(=O)[C@H](CCC(N)=O)NC(=O)[C@H](CCC(N)=O)NC(=O)[C@@H]1CCCN1C(=O)[C@H](CCCCN)NC(=O)[C@@H]1CCCN1C(=O)[C@@H](N)CCCN=C(N)N)C(N)=O [Substance P] | 0 | 
23 | CC(C)[C@H](NC(=O)[C@H](CC(=O)O)NC(=O)[C@H](CCCCN)NC(=O)[C@@H](N)CCCN=C(N)N)C(=O)N[C@@H](Cc1ccc(O)cc1)C(=O)O [Thymopentin] (H-RKDVY-OH) |  | 21.6
24 | N[C@H](CC(=O)O)C(=O)O [(-)-Aspartic acid] | 9.6 | 
25 | Cc1c(N)nc([C@H](CC(N)=O)NC[C@H](N)C(N)=O)nc1C(=O)N[C@H](C(=O)N[C@H](C)[C@@H](O)[C@H](C)C(=O)N[C@H](C(=O)NCCc1nc(-c2nc(C(=O)NCCC[S+](C)C)cs2)cs1)[C@@H](C)O)[C@@H](O[C@@H]1O[C@@H](CO)[C@@H](O)[C@H](O)[C@@H]1O[C@H]1O[C@H](CO)[C@@H](O)[C@H](OC(N)=O)[C@@H]1O)c1cnc[nH]1 [Bleomycin (sulfate)] | 12.9 | 
26 | CC(C)=CCC[C@H](C)CC=O [(S)-(-)-Citronellal] | 6.7 | 
27 | C[C@@H]1CC[C@@]2(OC1)O[C@H]1C[C@H]3[C@@H]4CC=C5C[C@@H](O)C[C@@H](O[C@@H]6O[C@H](C)[C@H](O)[C@H](O[C@@H]7OC[C@@H](O)[C@H](O)[C@H]7O)[C@H]6O[C@@H]6O[C@H](CO)[C@@H](O)[C@H](O)[C@H]6O)[C@]5(C)[C@H]4CC[C@]3(C)[C@H]1[C@@H]2C [Saponin C, from Liriope muscari] | 0 | 
28 | C[C@@H]1CC[C@@]2(OC1)O[C@H]1C[C@H]3[C@@H]4CC=C5C[C@@H](O)C[C@@H](O[C@@H]6O[C@H](C)[C@H](O)[C@H](O[C@@H]7OC[C@@H](O)[C@H](O)[C@H]7O)[C@H]6O[C@@H]6O[C@@H](C)[C@H](O)[C@@H](O)[C@H]6O)[C@]5(C)[C@H]4CC[C@]3(C)[C@H]1[C@@H]2C [Ophiopogonin D] |  | 50.3
29 | C[C@@H]1CC[C@@]2(OC1)O[C@H]1C[C@H]3[C@@H]4CC=C5C[C@@H](O)C[C@@H](O[C@@H]6O[C@H](C)[C@H](O)[C@H](O[C@@H]7OC[C@@H](O)[C@H](O)[C@H]7O)[C@H]6O[C@@H]6O[C@@H](C)[C@H](O)[C@@H](O)[C@H]6O)[C@]5(C)[C@H]4CC[C@]3(C)[C@H]1[C@@H]2C [Ophiopogonin D'] |  | 6.6
